Assay results: the supplement of paper PMC10849652
Targets with a hit are over-represented here; the source holds about 8,800 in all. About 0.5% of all pairs of compound and target were hits. Values without a mark were called inactive.

compound: C1=CC(=CC=C1C2=NC3=C(N2)C=C(C=C3)C(=O)N)OC4=CC=C(C=C4)Cl; experiment: log2 fold change, soluble protein after heating vs DMSO (PISA); higher = thermal stabilisation; K562 lysate, 10 uM; active = over 0.2 and 3.5 SD of the protein, either way, in both replicates (recomputed)
Method in brief: (§1)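 Log-two fold change in thermal stability relative to solvent controls is reported from duplicates. For each sample, crude K562 extract from dounce-homogenised pellets in PBS pH 7.4 with 1 mM MgCl2, at 1 mg/mL protein, was treated with 10 μM compound for 30 min. Aliquots heated for 3 min across 48°C-58°C were pooled, brought to 0.5% NP-40 at 4°C and cleared at 21,000xg for 90 min. The supernatant was quantified by TMTpro 16plex LC-MS/MS with channel sums equalised.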

Sequence of UniProt O76075 (O76075 whole entry, looked up): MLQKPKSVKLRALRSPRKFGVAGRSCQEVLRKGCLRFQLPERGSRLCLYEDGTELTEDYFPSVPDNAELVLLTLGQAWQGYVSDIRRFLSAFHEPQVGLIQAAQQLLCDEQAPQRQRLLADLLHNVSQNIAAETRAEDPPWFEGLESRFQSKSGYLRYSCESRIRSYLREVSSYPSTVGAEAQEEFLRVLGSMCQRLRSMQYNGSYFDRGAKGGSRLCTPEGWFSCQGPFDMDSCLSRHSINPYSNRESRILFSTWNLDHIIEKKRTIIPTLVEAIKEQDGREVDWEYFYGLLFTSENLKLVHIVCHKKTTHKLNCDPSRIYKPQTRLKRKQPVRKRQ
Sequence of UniProt Q96LJ7 (Q96LJ7 whole entry, looked up): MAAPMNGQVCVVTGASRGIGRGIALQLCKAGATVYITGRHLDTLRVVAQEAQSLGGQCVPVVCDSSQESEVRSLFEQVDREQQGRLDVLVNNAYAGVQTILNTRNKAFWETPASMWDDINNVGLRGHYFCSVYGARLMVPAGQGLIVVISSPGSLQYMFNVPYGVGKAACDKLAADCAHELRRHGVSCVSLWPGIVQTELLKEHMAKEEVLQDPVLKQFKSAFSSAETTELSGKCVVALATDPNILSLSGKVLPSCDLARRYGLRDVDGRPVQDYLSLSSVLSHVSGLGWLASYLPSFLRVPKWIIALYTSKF
Sequence of UniProt P00374 (P00374 whole entry, looked up): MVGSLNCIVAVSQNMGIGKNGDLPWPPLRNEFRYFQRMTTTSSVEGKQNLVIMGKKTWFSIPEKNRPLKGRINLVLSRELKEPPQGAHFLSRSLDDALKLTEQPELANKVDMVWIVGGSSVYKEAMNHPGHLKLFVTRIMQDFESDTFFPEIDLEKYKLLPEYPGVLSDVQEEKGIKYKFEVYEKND
Sequence of UniProt Q8TB03 (Q8TB03 whole entry, looked up): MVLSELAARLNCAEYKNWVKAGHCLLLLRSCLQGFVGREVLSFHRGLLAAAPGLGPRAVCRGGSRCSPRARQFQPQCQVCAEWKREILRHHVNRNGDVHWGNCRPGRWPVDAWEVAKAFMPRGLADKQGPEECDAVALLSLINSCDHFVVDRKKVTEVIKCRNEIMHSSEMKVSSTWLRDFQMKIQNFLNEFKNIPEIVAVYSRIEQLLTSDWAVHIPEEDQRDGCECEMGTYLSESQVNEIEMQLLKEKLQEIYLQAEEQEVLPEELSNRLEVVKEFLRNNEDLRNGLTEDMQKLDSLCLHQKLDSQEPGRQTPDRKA
Sequence of UniProt P61923 (P61923 whole entry, looked up): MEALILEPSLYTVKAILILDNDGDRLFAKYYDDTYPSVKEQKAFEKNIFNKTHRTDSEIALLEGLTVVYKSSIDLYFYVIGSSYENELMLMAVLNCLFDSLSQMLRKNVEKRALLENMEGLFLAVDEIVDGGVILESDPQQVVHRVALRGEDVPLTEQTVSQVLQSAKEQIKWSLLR
Sequence of UniProt Q92989 (Q92989 whole entry, looked up): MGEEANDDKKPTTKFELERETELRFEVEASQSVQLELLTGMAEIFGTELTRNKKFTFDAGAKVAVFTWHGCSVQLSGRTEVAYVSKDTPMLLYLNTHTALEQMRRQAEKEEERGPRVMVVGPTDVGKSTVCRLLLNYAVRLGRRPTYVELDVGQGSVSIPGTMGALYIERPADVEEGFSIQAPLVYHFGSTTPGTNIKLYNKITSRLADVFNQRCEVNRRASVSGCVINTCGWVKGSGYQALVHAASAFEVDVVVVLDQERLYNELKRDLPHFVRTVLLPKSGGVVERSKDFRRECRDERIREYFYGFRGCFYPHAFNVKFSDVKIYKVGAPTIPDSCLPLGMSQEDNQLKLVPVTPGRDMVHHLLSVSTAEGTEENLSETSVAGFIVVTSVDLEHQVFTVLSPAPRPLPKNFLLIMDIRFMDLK
Sequence of UniProt Q9H2P9 (Q9H2P9 whole entry, looked up): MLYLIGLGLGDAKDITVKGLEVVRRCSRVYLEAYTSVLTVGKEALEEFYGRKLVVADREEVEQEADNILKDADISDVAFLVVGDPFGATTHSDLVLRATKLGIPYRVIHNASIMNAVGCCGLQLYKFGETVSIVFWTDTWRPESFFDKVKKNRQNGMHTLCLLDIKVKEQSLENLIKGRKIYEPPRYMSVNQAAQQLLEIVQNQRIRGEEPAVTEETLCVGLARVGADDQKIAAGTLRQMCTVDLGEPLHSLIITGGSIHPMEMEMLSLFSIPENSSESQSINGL
Sequence of UniProt Q96BY6 (Q96BY6 whole entry, looked up): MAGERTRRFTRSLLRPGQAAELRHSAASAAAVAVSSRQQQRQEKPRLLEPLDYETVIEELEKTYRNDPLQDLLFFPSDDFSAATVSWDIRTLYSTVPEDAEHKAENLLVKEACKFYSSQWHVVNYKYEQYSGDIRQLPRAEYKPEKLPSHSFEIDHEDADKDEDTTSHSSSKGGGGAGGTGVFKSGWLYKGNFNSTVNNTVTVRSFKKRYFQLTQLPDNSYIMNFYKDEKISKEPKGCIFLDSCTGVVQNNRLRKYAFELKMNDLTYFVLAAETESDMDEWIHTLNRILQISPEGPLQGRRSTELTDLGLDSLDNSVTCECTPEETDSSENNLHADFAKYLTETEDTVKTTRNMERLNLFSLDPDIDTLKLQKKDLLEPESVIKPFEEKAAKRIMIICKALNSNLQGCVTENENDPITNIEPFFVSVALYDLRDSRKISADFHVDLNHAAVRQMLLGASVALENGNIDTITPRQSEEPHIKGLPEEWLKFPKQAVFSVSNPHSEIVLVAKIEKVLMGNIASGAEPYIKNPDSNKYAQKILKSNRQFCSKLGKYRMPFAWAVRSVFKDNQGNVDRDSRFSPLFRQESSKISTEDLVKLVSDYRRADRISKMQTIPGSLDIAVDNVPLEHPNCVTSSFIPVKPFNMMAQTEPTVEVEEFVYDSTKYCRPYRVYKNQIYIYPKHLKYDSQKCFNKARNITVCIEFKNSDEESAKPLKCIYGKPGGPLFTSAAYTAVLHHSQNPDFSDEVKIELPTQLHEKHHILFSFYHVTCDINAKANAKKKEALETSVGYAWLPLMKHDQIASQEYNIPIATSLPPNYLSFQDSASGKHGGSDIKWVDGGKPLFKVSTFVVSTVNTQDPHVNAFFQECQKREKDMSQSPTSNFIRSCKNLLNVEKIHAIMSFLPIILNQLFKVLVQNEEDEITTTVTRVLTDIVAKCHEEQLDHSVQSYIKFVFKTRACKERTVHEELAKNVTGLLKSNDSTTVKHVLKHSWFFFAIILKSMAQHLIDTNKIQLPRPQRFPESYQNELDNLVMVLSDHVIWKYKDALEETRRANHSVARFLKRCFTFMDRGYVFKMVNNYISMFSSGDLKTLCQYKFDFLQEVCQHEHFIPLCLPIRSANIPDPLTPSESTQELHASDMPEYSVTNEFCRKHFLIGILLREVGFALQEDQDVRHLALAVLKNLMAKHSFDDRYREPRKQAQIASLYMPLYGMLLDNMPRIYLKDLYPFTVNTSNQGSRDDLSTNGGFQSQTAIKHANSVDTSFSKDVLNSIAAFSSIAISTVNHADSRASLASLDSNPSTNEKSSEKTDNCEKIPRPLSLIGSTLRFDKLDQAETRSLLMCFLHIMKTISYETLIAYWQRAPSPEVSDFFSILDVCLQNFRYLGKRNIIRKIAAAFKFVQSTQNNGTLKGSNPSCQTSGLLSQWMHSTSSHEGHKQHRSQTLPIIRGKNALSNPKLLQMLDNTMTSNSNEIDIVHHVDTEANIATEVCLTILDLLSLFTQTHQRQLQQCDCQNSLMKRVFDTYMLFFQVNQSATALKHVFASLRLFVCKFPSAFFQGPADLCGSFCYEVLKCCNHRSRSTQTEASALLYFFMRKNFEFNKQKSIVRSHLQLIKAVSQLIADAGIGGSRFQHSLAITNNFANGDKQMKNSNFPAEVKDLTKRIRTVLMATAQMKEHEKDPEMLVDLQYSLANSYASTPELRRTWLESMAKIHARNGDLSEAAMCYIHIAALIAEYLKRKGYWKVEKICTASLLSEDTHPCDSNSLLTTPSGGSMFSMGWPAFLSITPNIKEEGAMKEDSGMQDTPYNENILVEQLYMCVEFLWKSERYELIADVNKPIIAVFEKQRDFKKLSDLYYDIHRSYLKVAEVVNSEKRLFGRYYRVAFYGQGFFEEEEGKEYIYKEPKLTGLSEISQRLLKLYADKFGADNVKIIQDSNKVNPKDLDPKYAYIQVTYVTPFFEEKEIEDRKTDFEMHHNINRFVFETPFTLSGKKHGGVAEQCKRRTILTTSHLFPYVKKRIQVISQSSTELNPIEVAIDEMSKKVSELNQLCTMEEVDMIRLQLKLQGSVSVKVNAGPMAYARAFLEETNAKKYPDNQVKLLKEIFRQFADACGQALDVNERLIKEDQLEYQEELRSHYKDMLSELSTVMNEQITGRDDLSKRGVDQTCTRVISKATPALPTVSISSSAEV
Sequence of UniProt Q96DG6 (Q96DG6 whole entry, looked up): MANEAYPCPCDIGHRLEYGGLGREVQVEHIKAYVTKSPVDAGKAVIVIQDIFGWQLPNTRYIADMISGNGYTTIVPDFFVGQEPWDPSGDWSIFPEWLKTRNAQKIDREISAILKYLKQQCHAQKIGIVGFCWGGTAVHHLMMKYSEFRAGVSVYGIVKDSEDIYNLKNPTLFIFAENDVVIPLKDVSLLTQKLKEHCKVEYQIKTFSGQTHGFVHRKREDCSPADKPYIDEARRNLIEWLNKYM
Sequence of UniProt Q99766 (Q99766 whole entry, looked up): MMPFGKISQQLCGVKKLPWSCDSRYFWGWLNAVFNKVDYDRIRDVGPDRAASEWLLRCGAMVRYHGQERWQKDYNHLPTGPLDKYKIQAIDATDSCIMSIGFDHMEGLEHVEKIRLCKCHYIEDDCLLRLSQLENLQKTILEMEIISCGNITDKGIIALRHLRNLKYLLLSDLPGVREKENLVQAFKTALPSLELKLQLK
Sequence of UniProt Q99828 (Q99828 whole entry, looked up): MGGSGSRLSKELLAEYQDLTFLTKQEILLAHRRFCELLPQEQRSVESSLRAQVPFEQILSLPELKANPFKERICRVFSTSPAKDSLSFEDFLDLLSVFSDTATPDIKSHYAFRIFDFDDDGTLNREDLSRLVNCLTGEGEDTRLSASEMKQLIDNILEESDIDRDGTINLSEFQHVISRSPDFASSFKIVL

Target	log2 fold change
CLCN3 (UniProt P51790)	-0.067
DHRS11 (UniProt Q6UWP2)	-0.004
COTL1 (UniProt Q14019)	0.013
CMBL (UniProt Q96DG6)	-0.03
CPT1A (UniProt P50416)	0.01
DHRS1 (UniProt Q96LJ7)	-0.017
COG7 (UniProt P83436)	-0.025
CXorf38 (UniProt Q8TB03)	-0.003
CNST (UniProt Q6PJW8)	0.05
CUX1 isoform 3 (UniProt P39880)	-0.007
DHFR (UniProt P00374)	-0.023

compound: C1=CC2=C(C=CC(=C2)/C=C\3/C(=O)NC(=NCC4=CC=CS4)S3)N=C1; experiment: as above
Method in brief: as §1

Target	log2 fold change
CIB1 (UniProt Q99828)	0.042
COL6A5 (UniProt A8TX70)	-0.062
DFFB (UniProt O76075)	0.048
CSNK1G3 (UniProt Q9Y6M4)	0.149
DNM2 (UniProt P50570)	0.013
COPZ1 isoform 4 (UniProt P61923)	-0.036
DPH5 isoform 5 (UniProt Q9H2P9)	0.066
COQ9 (UniProt O75208)	0.041
DLD (UniProt P09622)	-0.01
CLP1 (UniProt Q92989)	-0.001
DMAC2L (UniProt Q99766)	0.008
DOCK10 (UniProt Q96BY6)	0.007
